Reference: PubChem BioAssay (Tox21)
A number with no mark means an inactive call. Inconclusive results are not listed. A call without a number means that no potency is given here. Active and inactive are the calls of the source. Unless noted, calls come from the whole dose curve; as a rule, active = well fitted curve in the direction sought with a large enough effect in the repeat runs; inconclusive = weak or mixed curves; inactive = no such curve, though single readings can be large; an effect the other way counts as inactive or inconclusive.

Legend:
[1] = qHTS assay to identify small molecule agonists of the sonic hedgehog signaling (Shh) pathway (AID 1259368; calls by dose curve;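 note: NIH/3T3-derived 3T3Gli1-Luc cells carrying a stable Gli1-driven firefly luciferase reporter; series mostly up to about 92 µM; nearly all actives have a fitted effect of over 15% in size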)
Procedure, shortened: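 Luminescence was read after 30 min at room temperature with luciferase reagent. Before that, 3T3Gli1-Luc cells (NIH/3T3 clone, stable Gli1-Luc reporter; 2,000/well) were exposed to compounds for 24 hr at 37C, 5% CO2, compounds being added 4 hr post-plating.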

[2] = qHTS assay to identify small molecule agonists of the androgen receptor (AR) signaling pathway in the presence of an antagonist - cell viability counter screen (AID 1259379);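 note: MDA-kb2 human breast cancer cells carrying an MMTV luciferase reporter; series mostly up to about 92 µM; nearly all actives have a fitted effect of over 25% in size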
Procedure, shortened: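 Cytotoxicity counter-screen run in the same wells as the nilutamide-challenged (3.0 µM final) AR agonist assay in MDA-kb2 cells. Compounds tested at 15 concentrations for 16 h, 37 °C without CO2; CellTiter-Fluor fluorescence read.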

[3] = qHTS assay to identify small molecule agonists of the estrogen receptor beta (ER-beta) signaling pathway - cell viability counter screen (AID 1259380); note: nearly all actives have a fitted effect of over 30% in size; note: potency is the fitted concentration of half-maximal effect
Procedure, shortened: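 Cell viability counter screen: CellTiter-Glo luminescence (30 min, room temperature) measured in the same wells as the beta-lactamase readout, after 16 hr compound exposure at 37C of ER-beta-bla HEK293T cells in 2% charcoal-stripped FBS medium.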

[4] = qHTS assay to identify small molecule antagonists of the estrogen receptor beta (ER-beta) signaling pathway - cell viability counter screen (AID 1259382);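 note: HEK293T cells carrying ER-beta-UAS-bla reporter stimulated with estradiol; series mostly up to about 92 µM; nearly all actives have a fitted effect of over 55% in size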
Procedure, shortened: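 Cytotoxicity was measured in the same wells by CellTiter-Glo luminescence after 30 min at room temperature. Cells were ER-beta-bla HEK293T in charcoal-stripped serum, given compound together with 1 nM E2 and incubated 16 h at 37C.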

[5] = qHTS assay to identify small molecule agonists or antagonists of the thyroid stimulating hormone receptor (TSHR) signaling pathway - wild type cell line counter screen (AID 1259384; calls by dose curve)
Procedure, shortened: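 Counter screen in untransfected Hek293: compounds (15-point titration, triplicate) plus phosphodiesterase inhibitor Ro20-1724 added after 18 h plating; 30 min RT. Intracellular cAMP via competitive d2/cryptate immunoassay, 1 h incubation.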

[6] = molecular target: Thyrotropin receptor (Homo sapiens) (UniProt P16473); test: qHTS assay to identify small molecule antagonists of the thyroid stimulating hormone receptor (TSHR) signaling pathway (AID 1259385; calls by dose curve; note: nearly all actives have a fitted effect of over 20% in size)
Procedure, shortened: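 Antagonist mode: compound-treated TSHR-expressing HEK293 cells were stimulated with 1.5 ng/mL TSH (final) in presence of Ro20-1724 for 30 min at RT. HTRF cAMP detection after 1 h; each compound tested at 15 concentrations, triplicate.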

[7] = molecular target: Progesterone receptor (Homo sapiens) (UniProt P06401); test: qHTS assay to identify small molecule agonists of the progesterone receptor (PR) signaling pathway (AID 1346784; calls by dose curve; note: nearly all actives have a fitted effect of over 30% in size; note: potency is the fitted concentration of half-maximal effect)
Procedure, shortened: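 Cells (PR-UAS-bla HEK 293T, GripTite) were plated in assay medium containing 2% charcoal-stripped FBS and incubated 6 hr. Test compounds in DMSO were added for 16 hr at 37C. FRET substrate was then loaded for 2 hr at room temperature before fluorescence reading.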

[8] = molecular target: Progesterone receptor (Homo sapiens) (UniProt P06401); test: qHTS assay to identify small molecule antagonists of the progesterone receptor (PR) signaling pathway (AID 1346795; active = well fitted inhibition curve with a large enough effect in the signal ratio in the repeat runs, not every such curve was filed as active; the % refers to the signal ratio; note: potency is the fitted concentration of half-maximal effect)
Procedure, shortened: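 Antagonist mode: compounds tested against 1 nM (final) promegestone stimulation in HEK293T cells expressing PR-UAS-bla reporter, 16 hr at 37C, 5% CO2; beta-lactamase activity detected via B/G FRET substrate after 2 hr at room temperature.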

[9] = qHTS assay to identify small molecule antagonists of the progesterone receptor (PR) signaling pathway - cell viability counter screen (AID 1346798); note: series mostly up to about 92 µM; nearly all actives have a fitted effect of over 50% in size
Procedure, shortened: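 Counter screen for cytotoxicity: viability of PR-UAS-bla HEK293T cells was measured with CellTiter-Glo luminescence following 16 hr compound exposure in the presence of R5020.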

[10] = qHTS assay to identify small molecule agonists of the progesterone receptor (PR) signaling pathway - cell viability counter screen (AID 1346799; calls by dose curve; note: nearly all actives have a fitted effect of over 45% in size)
Procedure, shortened: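 Cells (PR-UAS-bla HEK293T) are plated at 3,000/well in 2% charcoal-stripped FBS medium, rested 6 hr, dosed and incubated 16 hr at 37C. CellTiter-Glo is then added and luminescence measured after 30 min at room temperature.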

[11] = qHTS assay to identify small molecule antagonists of the TGF-beta/Smad signaling pathway - cell viability counter screen (AID 1346824); note: nearly all actives have a fitted effect of over 50% in size
Procedure, shortened: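 Cytotoxicity counter-screen run in the same wells as the beta-lactamase Smad reporter read: CellTiter-Glo luminescence after 30 min at room temperature. HEK 293T SBE-bla cells had 5 hr compound exposure at 37 C with TGF-beta1 (0.25 ng/mL stock).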

[12] = qHTS assay to identify small molecule agonists of the TGF-beta/Smad signaling pathway - cell viability counter screen (AID 1346829); note: top concentration of the series differs between compounds; nearly all actives have a fitted effect of over 45% in size
Procedure, shortened: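 Luminescence from CellTiter-Glo, read after a 30 min room-temperature incubation, gives cell viability of SBE-bla HEK 293T cells treated 5 hr with compounds at 37 C.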

[13] = qHTS assay to identify small molecule agonists of the TGF-beta/Smad signaling pathway (AID 1346859; active = well fitted activation curve with a large enough effect in the signal ratio in the repeat runs, not every such curve was filed as active; the % refers to the signal ratio; note: series mostly up to about 77 µM)
Procedure, shortened: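 Reporter line: HEK 293T with stably integrated SBE-controlled beta-lactamase. Compound exposure lasts 5 hr at 37 C and 5% CO2; substrate loading follows for 2 hr at room temperature, with emission read at 460 and 530 nm.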

[14] = molecular target: Thyrotropin-releasing hormone receptor (Homo sapiens) (UniProt P34981); test: qHTS assay to identify small molecule antagonists of the thyrotropin-releasing hormone receptor (TRHR) signaling pathway (AID 1346877; active = well fitted inhibition curve with a large enough effect in the repeat runs, not every such curve was filed as active; note: series mostly up to about 51 µM)
Procedure, shortened: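 Antagonist mode: after a 5 min room-temperature compound exposure, cells were stimulated with 1 nM (final) TRH. Dye-loaded TRHR-HEK293 cells were used, and calcium-dependent fluorescence was followed for 3 min, with 15-point titrations run in triplicate.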

[15] = molecular target: Estrogen receptor beta (Homo sapiens) (UniProt Q92731); test: qHTS assay to identify small molecule antagonists of the estrogen receptor beta (ER-beta) signaling pathway (AID 1259378; active = well fitted inhibition curve with a large enough effect in the signal ratio in the repeat runs, not every such curve was filed as active; the % refers to the signal ratio)
Procedure, shortened: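 Antagonist mode: compounds added to beta-lactamase reporter HEK293T ER-beta-UAS cells stimulated with E2 (1nM final), 16 hr at 37C. LiveBLAzer B/G FRET substrate, 2 hours room temperature, fluorescence read-out.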

[16] = qHTS assay to identify small molecule agonists of the estrogen receptor alpha (ER-alpha) signaling pathway in the presence of an antagonist - cell viability counter screen (AID 1259386); note: series mostly up to about 92 µM; nearly all actives have a fitted effect of over 30% in size
Procedure, shortened: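 Compounds tested at 15 concentrations for 22 h at 37C alongside 10.0nM (final) ICI-182,780 antagonist, in VM7Luc4E2 cells grown in phenol red-free, charcoal-stripped medium. Viability read by CellTiter-Fluor fluorescence after 1 h reagent incubation.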

[17] = qHTS assay to identify small molecule antagonists of the sonic hedgehog signaling (Shh) pathway (AID 1259369; calls by dose curve; note: nearly all actives have a fitted effect of over 45% in size)
Procedure, shortened: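 Antagonist mode: compound added to 3T3 Gli1-Luc cells followed by conditioned-medium stimulation, 24 h at 37 C, 5% CO2. Inhibition taken as loss of Gli1-driven luciferase luminescence.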

[18] = molecular target: Estrogen receptor (Homo sapiens) (UniProt P03372); test: qHTS assay to identify small molecule agonists of the estrogen receptor alpha (ER-alpha) signaling pathway in the presence of an antagonist (AID 1259383; calls by dose curve; note: top concentration of the series differs between compounds; nearly all actives have a fitted effect of over 15% in size)
Procedure, shortened: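 Agonist-mode confirmation run in the presence of 10.0nM (final) ICI-182,780 antagonist. The reporter was ERE-driven luciferase in VM7Luc4E2 cells, grown in charcoal-stripped serum. Cells were exposed to 15-concentration compound series for 22hr, then ONE-Glo luminescence was read.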

[19] = molecular target: Estrogen receptor beta (Homo sapiens) (UniProt Q92731); test: qHTS assay to identify small molecule agonists of the estrogen receptor beta (ER-beta) signaling pathway (AID 1259377; active = well fitted activation curve with a large enough effect in the signal ratio in the repeat runs, not every such curve was filed as active; the % refers to the signal ratio)
Procedure, shortened: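 Agonist mode cell assay in GripTite HEK293T cells expressing an ER-beta fusion that drives beta-lactamase from an Upstream Activator Sequence; 16 hr compound exposure at 37C, then 2 h LiveBLAzer B/G FRET substrate at room temperature, fluorescence read-out.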

Sequence of Progesterone receptor (Homo sapiens) (P06401 whole entry, looked up): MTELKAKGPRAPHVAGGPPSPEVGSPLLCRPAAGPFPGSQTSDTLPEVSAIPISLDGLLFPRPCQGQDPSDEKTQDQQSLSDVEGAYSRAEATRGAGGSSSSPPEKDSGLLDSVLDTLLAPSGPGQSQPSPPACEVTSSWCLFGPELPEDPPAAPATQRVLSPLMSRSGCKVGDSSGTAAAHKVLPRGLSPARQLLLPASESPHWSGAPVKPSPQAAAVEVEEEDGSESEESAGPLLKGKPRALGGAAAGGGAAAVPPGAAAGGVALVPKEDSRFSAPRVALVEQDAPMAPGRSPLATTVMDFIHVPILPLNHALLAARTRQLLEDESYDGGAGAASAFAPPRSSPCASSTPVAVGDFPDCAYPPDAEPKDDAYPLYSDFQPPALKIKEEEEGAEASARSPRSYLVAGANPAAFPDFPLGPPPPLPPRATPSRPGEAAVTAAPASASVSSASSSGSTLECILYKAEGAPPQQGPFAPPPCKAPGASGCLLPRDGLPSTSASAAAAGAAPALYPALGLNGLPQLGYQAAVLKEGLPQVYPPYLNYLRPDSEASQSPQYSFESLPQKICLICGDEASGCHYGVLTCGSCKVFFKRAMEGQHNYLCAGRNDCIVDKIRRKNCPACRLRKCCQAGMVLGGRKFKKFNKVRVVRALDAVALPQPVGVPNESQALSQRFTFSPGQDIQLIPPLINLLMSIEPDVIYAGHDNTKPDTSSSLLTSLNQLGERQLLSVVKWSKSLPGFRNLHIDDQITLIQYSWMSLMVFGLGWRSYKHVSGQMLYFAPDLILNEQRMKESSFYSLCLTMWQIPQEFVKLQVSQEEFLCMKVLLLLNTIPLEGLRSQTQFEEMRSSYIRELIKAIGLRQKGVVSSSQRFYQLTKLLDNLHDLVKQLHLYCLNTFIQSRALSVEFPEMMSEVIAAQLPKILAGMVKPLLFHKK
Sequence of Thyrotropin-releasing hormone receptor (Homo sapiens) (P34981 whole entry, looked up): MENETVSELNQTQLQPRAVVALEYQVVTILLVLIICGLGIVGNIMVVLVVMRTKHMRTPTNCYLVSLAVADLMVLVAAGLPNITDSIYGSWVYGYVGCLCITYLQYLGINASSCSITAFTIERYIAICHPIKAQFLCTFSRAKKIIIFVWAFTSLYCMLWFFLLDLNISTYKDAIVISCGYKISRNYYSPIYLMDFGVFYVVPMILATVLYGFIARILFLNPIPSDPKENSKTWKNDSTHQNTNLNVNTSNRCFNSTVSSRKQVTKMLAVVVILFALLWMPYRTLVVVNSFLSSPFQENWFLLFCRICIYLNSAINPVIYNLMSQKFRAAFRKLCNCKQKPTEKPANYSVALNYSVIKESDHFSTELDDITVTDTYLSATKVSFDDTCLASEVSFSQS
Sequence of Thyrotropin receptor (Homo sapiens) (P16473 whole entry, looked up): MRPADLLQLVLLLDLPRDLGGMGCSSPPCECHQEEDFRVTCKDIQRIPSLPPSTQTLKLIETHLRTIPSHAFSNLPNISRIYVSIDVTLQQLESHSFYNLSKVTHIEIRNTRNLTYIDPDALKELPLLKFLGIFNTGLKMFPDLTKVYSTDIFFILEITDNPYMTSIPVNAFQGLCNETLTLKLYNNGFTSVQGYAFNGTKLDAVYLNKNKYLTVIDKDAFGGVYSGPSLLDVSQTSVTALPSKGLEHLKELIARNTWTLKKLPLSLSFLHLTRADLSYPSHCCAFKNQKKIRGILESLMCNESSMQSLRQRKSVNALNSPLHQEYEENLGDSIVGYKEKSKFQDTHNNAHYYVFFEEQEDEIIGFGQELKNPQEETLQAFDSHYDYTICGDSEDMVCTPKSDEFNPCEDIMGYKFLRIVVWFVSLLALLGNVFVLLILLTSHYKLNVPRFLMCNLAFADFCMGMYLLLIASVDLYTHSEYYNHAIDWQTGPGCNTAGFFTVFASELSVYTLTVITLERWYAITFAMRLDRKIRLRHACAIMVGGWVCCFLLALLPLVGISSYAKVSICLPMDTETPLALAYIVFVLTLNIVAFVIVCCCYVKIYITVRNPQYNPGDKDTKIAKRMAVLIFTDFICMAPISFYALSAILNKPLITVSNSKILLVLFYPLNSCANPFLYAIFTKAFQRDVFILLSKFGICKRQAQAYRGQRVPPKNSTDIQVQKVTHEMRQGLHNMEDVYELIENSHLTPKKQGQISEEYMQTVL
Sequence of Estrogen receptor (Homo sapiens) (P03372 whole entry, looked up): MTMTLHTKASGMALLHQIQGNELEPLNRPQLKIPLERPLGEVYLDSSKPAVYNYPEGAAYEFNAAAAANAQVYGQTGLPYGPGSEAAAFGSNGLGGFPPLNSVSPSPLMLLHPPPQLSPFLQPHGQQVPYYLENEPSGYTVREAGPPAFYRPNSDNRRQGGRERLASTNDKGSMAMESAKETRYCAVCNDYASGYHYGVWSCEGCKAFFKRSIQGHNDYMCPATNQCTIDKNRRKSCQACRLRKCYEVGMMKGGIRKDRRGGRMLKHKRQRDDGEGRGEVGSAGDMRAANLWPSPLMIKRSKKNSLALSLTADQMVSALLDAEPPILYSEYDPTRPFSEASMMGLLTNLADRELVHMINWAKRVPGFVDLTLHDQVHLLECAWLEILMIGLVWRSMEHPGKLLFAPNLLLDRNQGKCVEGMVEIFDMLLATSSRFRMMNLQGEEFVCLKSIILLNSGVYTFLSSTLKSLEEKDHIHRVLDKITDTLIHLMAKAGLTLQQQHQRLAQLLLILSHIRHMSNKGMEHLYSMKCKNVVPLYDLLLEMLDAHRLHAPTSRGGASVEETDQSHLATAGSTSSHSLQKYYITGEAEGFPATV
Sequence of Estrogen receptor beta (Homo sapiens) (Q92731 whole entry, looked up, the tested form may be a part): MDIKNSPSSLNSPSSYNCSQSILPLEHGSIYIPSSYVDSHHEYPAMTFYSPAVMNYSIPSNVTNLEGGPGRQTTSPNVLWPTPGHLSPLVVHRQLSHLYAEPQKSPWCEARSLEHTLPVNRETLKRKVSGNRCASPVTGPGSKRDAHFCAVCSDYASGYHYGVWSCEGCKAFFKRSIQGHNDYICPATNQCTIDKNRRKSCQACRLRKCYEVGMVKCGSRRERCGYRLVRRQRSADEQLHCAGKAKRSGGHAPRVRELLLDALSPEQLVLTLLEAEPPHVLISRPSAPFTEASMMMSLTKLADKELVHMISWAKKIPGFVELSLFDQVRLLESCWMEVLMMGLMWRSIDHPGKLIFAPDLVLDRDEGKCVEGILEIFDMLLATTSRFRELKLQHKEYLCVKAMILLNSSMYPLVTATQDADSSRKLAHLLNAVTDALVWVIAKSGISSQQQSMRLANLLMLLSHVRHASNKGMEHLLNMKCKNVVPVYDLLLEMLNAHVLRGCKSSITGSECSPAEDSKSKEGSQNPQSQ

Row | SMILES | Potency [1] | Potency [2] | Potency [3] | outcome [4] | outcome [5] | Potency [6] | Potency [7] | Potency [8] | Potency [9] | Potency [10] | outcome [11] | outcome [12] | outcome [13] | outcome [14] | Potency [15] | Potency [16] | Potency [17] | Potency [18] | outcome [19]
1 | CN(C)CC[C@@H](c1ccc(Cl)cc1)c1ccccn1 | inactive | inactive | inactive | inactive | inactive | inactive | inactive | inactive | inactive | inactive | inactive | inactive | inactive | inactive |  |  |  |  | 
2 | CN1[C@@H]2CC[C@H]1CC(OC(=O)c1c[nH]c3ccccc13)C2 (some centres undefined) | inactive | inactive |  | inactive | inactive | inactive |  |  | inactive |  | inactive | inactive | inactive | inactive | inactive | inactive |  |  | 
3 | CC1CN(c2ccccc2)NC1=O (centres undefined) | inactive | inactive |  | inactive | inactive |  |  |  | inactive | inactive | inactive | inactive | inactive | inactive |  |  |  |  | 
4 | Nc1ccc(Oc2ccc(N)c(N)c2)cc1 |  | inactive |  | inactive | inactive |  |  |  |  |  | inactive | inactive | inactive | inactive |  |  | inactive | inactive | 
5 | CCc1cc(Cl)c(OC)c(C(=O)NC[C@@H]2CCCN2CC)c1O | inactive | inactive |  | inactive |  |  | inactive | inactive | inactive |  | inactive | inactive | inactive |  |  | inactive |  | inactive | 
6 | CCOc1ccc2nc(N)sc2c1 | inactive |  |  | inactive | inactive |  | inactive | 60.6 µM (active) | inactive | inactive | inactive | inactive | inactive | inactive |  | inactive |  | inactive | 
7 | CCCCCCOc1ccc(N)cc1 | inactive | inactive | 17.2 µM (active) |  |  |  | inactive |  | inactive | inactive | inactive | inactive | inactive |  |  |  |  |  | 
8 | CCCCOc1cc(C(=O)NCCN(CC)CC)c2ccccc2n1 | inactive |  |  | inactive | inactive |  | inactive |  |  |  | inactive | inactive | inactive |  |  | inactive |  |  | inactive
9 | NC1=NCC2c3ccccc3Cc3ccccc3N12 (centres undefined) | inactive | inactive | inactive | inactive |  |  | inactive | inactive | inactive | inactive | inactive | inactive | inactive | inactive |  | inactive |  |  | 
10 | C[C@]12CCC(=O)C=C1CC[C@@H]1[C@@H]2CC[C@@]2(C)[C@H]1CC[C@]2(O)C(=O)CO | inactive | inactive | inactive | inactive | inactive | inactive | 8.41 µM (active) |  | inactive |  | inactive | inactive | inactive | inactive |  | inactive |  | inactive | 
